# In PubChem BioAssay (NCI):
# The panel holds about 83,000 compounds, 20% with a hit somewhere; the sample as a whole holds those more often.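 Compound tested at a single concentration for 48 hours in 96-well plates; a percent growth value below 10 was scored as active.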 Values without a mark were called inactive. Activity calls are given as the source filed them.
# Tested on: RPMI-8226 leukemia
# Test: NCI-60 one-dose screen, 48 h (100 = growth as untreated, 0 = no growth, -100 = all killed)
# Details: 10 µM unless noted
row,Compound,growth
1,Cc1cc(=O)oc2cc(Oc3nc(-c4ccccc4)cn4c(-c5ccccc5)cnc34)ccc12,51%
2,Cc1ccc2c(n1)C[C@H](C(C)(C)O)CC[C@H]2C,110%
3,Nc1nc(N)c2c(n1)NC(c1cccc(Nc3ccnc4cc(C(F)(F)F)ccc34)c1)CC(c1ccc(Cl)cc1)=N2 (stereo not given),-1.21% (active)
4,C(CCCSC1=NCCN1)CCSC1=NCCN1,107%
5,O=S(=O)(Nc1ccc(Br)cc1)c1ccc(-c2cnc(C3CC3)o2)cc1,13.9%
6,Nc1n[nH]c2cccc(C#Cc3cccc(C(=O)Nc4ccc(Cl)c(C(F)(F)F)c4)c3)c12,53.1%
7,NC(=N\N=C/c1ccc(Cl)cc1Cl)/C(N)=N\N=C/c1ccc(Cl)cc1Cl,62.2%
8,COc1cc(C(=O)/C=C/c2c(-c3cccs3)nc3sc(C)cn23)cc(OC)c1OC,2.15% (active)
9,Nc1nc(=O)n([C@H]2CC=C(CO)O2)cc1F,101%
10,COc1ccc(Nc2nccc(Nc3ccc4[nH]ncc4c3)n2)cc1,2.72% (active)
11,Cc1[nH]c(C(=O)Nc2ccccc2OC2CCNC2)c(Cl)c1Cl (stereo not given),79%
12,CCN1CCN(CCOc2ccc(CNc3ccc4nc(CCC5CCCCC5)[nH]c4c3)cc2)CC1,-5.5% (active)
13,O=C1NCCS(=O)(=O)/C1=C\C=C\c1cccc(C(F)(F)F)c1,-7.36% (active)
14,CCCCCCCCCCCCCC[n+]1ccc2c(C)c3c(c(C)c2c1)c1cc(O)ccc1n3CC,-51.5% (active)
15,CCCc1cc(CCC)n2nc(N)nc2n1,104%
16,O=S(=O)(c1ccc(NCSc2nc3ccccc3s2)cc1)c1ccc(NCSc2nc3ccccc3s2)cc1,92.1%
17,COc1cc(/C=C2\CN(S(=O)(=O)c3ccc(C)cc3)C/C(=C\c3cc(CN4CCCC4)c(O)c(OC)c3)C2=O)cc(CN2CCCC2)c1O,-34.6% (active)
18,Cc1cccc(CN(Nc2ccccc2)c2ccccc2)n1,96.3%
19,O=C(NS(=O)(=O)c1ccccc1)n1cc(-c2ccncc2)c(-c2cc(O)cc(Cl)c2)n1,85.2%
20,CCCCN(CCC#N)C(N)=O,113%

row,Compound,growth
1,CCOC(=O)/C(=C/c1ccc([N+](=O)[O-])cc1)C(=O)c1ccccc1,-13% (active)
2,N#Cc1c(-c2ccc(F)cc2)cc(-c2cccc(Cl)c2)[nH]c1=O,42.1%
3,O=C(Nc1cccc(Cn2c(=O)[nH]c3ccc(Oc4ncccn4)cc3c2=O)c1)c1cccc(Cl)c1,35.1%
4,O=C1c2c(c3c4cccnc4[nH]c3c3ccc4ccccc4c23)C(=O)N1O,16%
5,COC(=O)c1nc(-c2ccccc2)oc1S(=O)(=O)N1CCN(c2ccc(OC)cc2)CC1,37.3%
6,O=C1c2ccccc2-c2c1c1ccncc1c(=O)n2CCCn1ccnc1,34.1%
7,COc1cc(-c2c(-c3ccccc3)c[nH]c2C(=O)NCCCO)c(OC)c2c1OCO2,99.7%
8,C=C(C)Cn1c(SCC(=O)c2cccs2)nc2sc3c(c2c1=O)CCCC3,50.7%
9,CNC1=C([N+](=O)[O-])C(c2ccc(OC)cc2)C(C#N)=C(c2ccc[nH]2)O1 (stereo not given),96.2%
10,Cn1cc(-c2nc(-c3c[nH]c4c(Cl)nccc34)cs2)c2ccccc21,87.2%
11,N/C(=N\c1nc2ccccc2s1)NC(=O)Nc1ccccc1,7.59% (active)
12,C#Cc1ccc(NC(=O)Cc2ccc(/C=C/C(=O)c3nccn3C)cc2)cc1,19.2%
13,Cc1cc2c(C(C)C)c(O)c(O)c(/C=N/O)c2c(O)c1-c1c(C)cc2c(C(C)C)c(O)c(O)c(/C=N/O)c2c1O,15%
14,O=C(Nc1ccc2[nH]ncc2c1)c1csc(Nc2ccccc2)n1,7.99% (active)
15,COC(=O)c1nc(-c2ccccc2)oc1S(=O)(=O)NCC(c1ccc(Cl)cc1)N1CCCCC1 (stereo not given),20%
16,O=C(Nc1ccc(Oc2cccc(F)c2)c(Cl)c1)c1cnccn1,18%
17,COc1ccc(Nc2nc(Nc3cc(C)[nH]n3)c3cc(OC)c(OC)cc3n2)cc1,-50.4% [20 µM] (active)
18,COC(=O)c1cc(-c2ccc(OC)c(OC)c2)[nH]c1N/N=C/c1c(Cl)cccc1Cl,24.1%
19,CC(C)=CCC[C@](C)(O)C1CC[C@]2(C)[C@@H]1CC[C@@H]1[C@@]3(C)CC/C(=N\OCCC#N)C(C)(C)[C@@H]3CC[C@]12C (stereo not given in full),36%
20,N#C/C(=C\c1cccc2cnccc12)N1N=NC2C=CC=CC21 (stereo not given),18.8%

# Tested on: OVCAR-8 ovarian
# Test: as above
# Details: 10 µM unless noted
row,Compound,growth
1,Cc1cc(=O)oc2cc(Oc3nc(-c4ccccc4)cn4c(-c5ccccc5)cnc34)ccc12,61.6%
2,Cc1ccc2c(n1)C[C@H](C(C)(C)O)CC[C@H]2C,101%
3,Nc1nc(N)c2c(n1)NC(c1cccc(Nc3ccnc4cc(C(F)(F)F)ccc34)c1)CC(c1ccc(Cl)cc1)=N2 (stereo not given),62.4%
4,C(CCCSC1=NCCN1)CCSC1=NCCN1,98.4%
5,O=S(=O)(Nc1ccc(Br)cc1)c1ccc(-c2cnc(C3CC3)o2)cc1,41.5%
6,Nc1n[nH]c2cccc(C#Cc3cccc(C(=O)Nc4ccc(Cl)c(C(F)(F)F)c4)c3)c12,65.8%
7,NC(=N\N=C/c1ccc(Cl)cc1Cl)/C(N)=N\N=C/c1ccc(Cl)cc1Cl,76.6%
8,COc1cc(C(=O)/C=C/c2c(-c3cccs3)nc3sc(C)cn23)cc(OC)c1OC,0.3% (active)
9,Nc1nc(=O)n([C@H]2CC=C(CO)O2)cc1F,99.7%
10,COc1ccc(Nc2nccc(Nc3ccc4[nH]ncc4c3)n2)cc1,9.36% (active)
11,Cc1[nH]c(C(=O)Nc2ccccc2OC2CCNC2)c(Cl)c1Cl (stereo not given),94%
12,CCN1CCN(CCOc2ccc(CNc3ccc4nc(CCC5CCCCC5)[nH]c4c3)cc2)CC1,38.2%
13,O=C1NCCS(=O)(=O)/C1=C\C=C\c1cccc(C(F)(F)F)c1,20.4%
14,CCCCCCCCCCCCCC[n+]1ccc2c(C)c3c(c(C)c2c1)c1cc(O)ccc1n3CC,-43.4% (active)
15,CCCc1cc(CCC)n2nc(N)nc2n1,106%
16,O=S(=O)(c1ccc(NCSc2nc3ccccc3s2)cc1)c1ccc(NCSc2nc3ccccc3s2)cc1,96.8%
17,COc1cc(/C=C2\CN(S(=O)(=O)c3ccc(C)cc3)C/C(=C\c3cc(CN4CCCC4)c(O)c(OC)c3)C2=O)cc(CN2CCCC2)c1O,8.04% (active)
18,Cc1cccc(CN(Nc2ccccc2)c2ccccc2)n1,98.5%
19,O=C(NS(=O)(=O)c1ccccc1)n1cc(-c2ccncc2)c(-c2cc(O)cc(Cl)c2)n1,104%
20,CCCCN(CCC#N)C(N)=O,107%

row,Compound,growth
1,CCOC(=O)/C(=C/c1ccc([N+](=O)[O-])cc1)C(=O)c1ccccc1,41.5%
2,N#Cc1c(-c2ccc(F)cc2)cc(-c2cccc(Cl)c2)[nH]c1=O,53.4%
3,O=C(Nc1cccc(Cn2c(=O)[nH]c3ccc(Oc4ncccn4)cc3c2=O)c1)c1cccc(Cl)c1,58.4%
4,O=C1c2c(c3c4cccnc4[nH]c3c3ccc4ccccc4c23)C(=O)N1O,46%
5,COC(=O)c1nc(-c2ccccc2)oc1S(=O)(=O)N1CCN(c2ccc(OC)cc2)CC1,83.8%
6,O=C1c2ccccc2-c2c1c1ccncc1c(=O)n2CCCn1ccnc1,32.9%
7,COc1cc(-c2c(-c3ccccc3)c[nH]c2C(=O)NCCCO)c(OC)c2c1OCO2,100%
8,C=C(C)Cn1c(SCC(=O)c2cccs2)nc2sc3c(c2c1=O)CCCC3,49%
9,CNC1=C([N+](=O)[O-])C(c2ccc(OC)cc2)C(C#N)=C(c2ccc[nH]2)O1 (stereo not given),99.8%
10,Cn1cc(-c2nc(-c3c[nH]c4c(Cl)nccc34)cs2)c2ccccc21,91.1%
11,N/C(=N\c1nc2ccccc2s1)NC(=O)Nc1ccccc1,41%
12,C#Cc1ccc(NC(=O)Cc2ccc(/C=C/C(=O)c3nccn3C)cc2)cc1,26.2%
13,Cc1cc2c(C(C)C)c(O)c(O)c(/C=N/O)c2c(O)c1-c1c(C)cc2c(C(C)C)c(O)c(O)c(/C=N/O)c2c1O,8.35% (active)
14,O=C(Nc1ccc2[nH]ncc2c1)c1csc(Nc2ccccc2)n1,35.9%
15,COC(=O)c1nc(-c2ccccc2)oc1S(=O)(=O)NCC(c1ccc(Cl)cc1)N1CCCCC1 (stereo not given),57%
16,O=C(Nc1ccc(Oc2cccc(F)c2)c(Cl)c1)c1cnccn1,37.5%
17,COc1ccc(Nc2nc(Nc3cc(C)[nH]n3)c3cc(OC)c(OC)cc3n2)cc1,-31.2% [20 µM] (active)
18,COC(=O)c1cc(-c2ccc(OC)c(OC)c2)[nH]c1N/N=C/c1c(Cl)cccc1Cl,41.1%
19,CC(C)=CCC[C@](C)(O)C1CC[C@]2(C)[C@@H]1CC[C@@H]1[C@@]3(C)CC/C(=N\OCCC#N)C(C)(C)[C@@H]3CC[C@]12C (stereo not given in full),85.1%
20,N#C/C(=C\c1cccc2cnccc12)N1N=NC2C=CC=CC21 (stereo not given),42.9%
